From PubChem BioAssay
PHOSPHO1 block: PHOSPHO1 (human) inhibition; Q8TCT1; recombinant PHOSPHO1, absorbance phosphatase assay; inhibition, % at 13.3 µM; 290,000 compounds, 1.1% hits; AID 1565; in the data active means inhibition above about 60%
rCAG binder-1: binds r(CAG) RNA repeats; r(CAG) RNA repeat, TO-PRO-1 dye displacement fluorescence; inhibition, % at 3 µM; 370,000 compounds, 1.3% hits;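 active means inhibition above the plate cutoff, the mean of all test compounds on that plate plus 3 SD, cut at about 35% in these data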;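 further: 0% = DMSO alone and 100% = 100 µM mitoxantrone as full dye displacement; higher means more dye released from RNA so lower well fluorescence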
aDG glyco act: alpha-DG glycosylation activation | Pro5-aDG cells, alpha-DG glycosylation AlphaScreen (IIH6); 0% Pro5, 100% B10-LARGE cell signal | activation, % at 10 µM | 360,000 compounds, 0.22% hits;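 active means activation of at least 8% versus controls, or a plate z-score of at least 8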;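 further: Pro5 are CHO cells carrying HIG-tagged alpha-DG that lacks glycosylation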
ALR H2O2 inh: blocks human ALR sulfhydryl oxidase activity. P55789. purified ALR, DTT oxidation, H2O2 HRP-luminol luminescence. inhibition, % (test concentration not listed). 290,000 compounds, 3.8% hits. AID 485317;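 active means mean replicate inhibition above about 79%, with every replicate also reaching it, limit read from the data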
Target sequence (P55789 whole entry, looked up): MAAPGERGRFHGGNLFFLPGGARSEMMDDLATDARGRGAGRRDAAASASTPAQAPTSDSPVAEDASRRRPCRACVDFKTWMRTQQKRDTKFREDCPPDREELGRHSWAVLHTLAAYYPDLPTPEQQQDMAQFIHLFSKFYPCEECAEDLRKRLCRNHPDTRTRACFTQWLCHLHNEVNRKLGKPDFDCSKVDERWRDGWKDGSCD
APOBEC3A inh: human APOBEC3A DNA deaminase inhibition; P31941; recombinant A3A, FAM/TAMRA ssDNA deamination fluorescence; inhibition, % at 20 µM; 330,000 compounds, 0.41% hits;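 active means at least 40% inhibition at 20 µM here, with at most 30% in a related deaminase screen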;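 further: plate controls were A3A with DMSO for no effect and wells lacking A3A enzyme for full effect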
APOBEC3G inh: APOBEC3G (human) deaminase inhibition | recombinant A3G, ssDNA deamination FAM/TAMRA fluorescence | AID 493012 | Q9HC16 | inhibition, % at 20 µM | 330,000 compounds, 0.28% hits;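 active means inhibition of at least 40% at 20 µM, with no more than 30% in the related APOBEC3A deaminase screen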;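 further: plate controls were DMSO wells with A3G for no effect and wells lacking A3G enzyme for full effect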
Target sequence (Q9HC16 whole entry, looked up): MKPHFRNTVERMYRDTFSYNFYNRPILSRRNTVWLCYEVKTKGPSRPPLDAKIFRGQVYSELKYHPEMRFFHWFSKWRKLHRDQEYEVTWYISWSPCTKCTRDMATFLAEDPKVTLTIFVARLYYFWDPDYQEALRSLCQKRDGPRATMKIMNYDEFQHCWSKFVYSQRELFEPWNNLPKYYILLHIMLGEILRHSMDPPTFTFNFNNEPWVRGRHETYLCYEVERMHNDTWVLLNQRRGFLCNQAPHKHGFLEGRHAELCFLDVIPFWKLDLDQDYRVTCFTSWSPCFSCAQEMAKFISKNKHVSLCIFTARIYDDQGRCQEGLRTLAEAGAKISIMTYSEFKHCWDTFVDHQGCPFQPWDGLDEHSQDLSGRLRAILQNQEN
rCAG bind conf: r(CAG) RNA repeat binding, confirmation | shares compounds with rCAG binder-1 | TO-PRO-1 dye displacement fluorescence | inhibition, % at 3 µM | 4,300 compounds, 70% hits | AID 652065;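 active means inhibition above a per-plate cutoff, the mean inhibition of sample wells plus 3 SD, cut at about 35% in these data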;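 further: loss of TO-PRO-1 fluorescence as compound displaces dye from 1x1 AA loop RNA; 0% = DMSO only wells and 100% = 100 µM mitoxantrone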
DNA CAG counter: counter-screen for rCAG RNA binders: DNA CAG dye complex inhibitors. inhibition, % at 3 µM. 4,300 compounds, 94% hits. shares compounds with rCAG binder-1. d(CAG) DNA oligo TO-PRO-1 dye displacement, fluorescence. AID 652068;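 active means inhibition above its plate's cutoff, the mean test-well inhibition plus 3 SD, cut at about 4.8% in these data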;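 further: 0% = DNA dye mix with DMSO and 100% = 100 µM mitoxantrone; hits displace the dye from DNA and so lower well fluorescence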
DNA CAG DR: DNA CAG dye complex inhibition, dose response counter-screen; shares compounds with rCAG binder-1; DNA CAG/GTC duplex TO-PRO-1 dye displacement fluorescence; IC50, µM; 250 compounds, 20% hits; in the data active means IC50 below about 10 µM
dCAG TOPRO ctr: counter-screen for rCAG binders: DNA CAG TO-PRO-1 complex inhibitors, late stage; IC50, µM; shares compounds with rCAG binder-1; 30 compounds, 80% hits; d(CAG) DNA duplex TO-PRO-1 dye displacement, fluorescence
rCAG binder-2: binds r(CAG) RNA repeats in late stage dose response; shares compounds with rCAG binder-1; r(CAG) RNA TO-PRO-1 dye displacement, fluorescence; IC50, µM; 30 compounds, 100% hits; AID 720651
Starred values were filed as active, the others as inactive; i = inactive; . = no result shown. Only some compounds are listed: those with a hit (about 5.4% of all), similar ones and a draw of the others. Unless noted, how the calls were made is not given here.

SMILES	PHOSPHO1 block	rCAG binder-1	aDG glyco act	ALR H2O2 inh	APOBEC3A inh	APOBEC3G inh	rCAG bind conf	DNA CAG counter	others
Cn1cccc1/C=C1/C(=O)NC(=O)N(Cc2ccc(F)cc2)C1=O	32	41*	0	8	-2	-4	8	3
CCOc1ccc(N2C(=O)/C(=C\c3cccs3)C(=O)NC2=S)cc1	-78	39*	.	20	3	9	9	7.3*
Cc1ccc(C(O)(c2ccc(C)c(C)c2)C2CN3CCC2CC3)cc1C (stereo not drawn)	38	12	0	-38	-1	-5	.	.
CCc1ccccc1N1C(=O)/C(=C/c2ccc(N3CCN(C)CC3)o2)C(=O)NC1=S	0	50*	0	.	17	18	48*	24*
O=[N+]([O-])c1cccc(C2N3CCCN23)c1 (stereo not drawn)	-16	-2	0	-8	-3	-4	.	.
O=C1NC(=O)N(Cc2ccccc2)C(=O)/C1=C\c1ccco1	-6	48*	0	6	19	19	35*	11*
CCOc1ccc(/C=C2/C(=O)NC(=O)N(CCc3ccc(F)cc3)C2=O)cc1	-18	35*	0	25	1	-4	3	2
COc1ccc(CN2C(=O)NC(=O)/C(=C/c3cc(OC)c(OC)c(OC)c3)C2=O)cc1	51	15	0	4	1	0	.	.
C/C(=N\NC(=O)c1ccncc1)c1c(O)[nH]c(=O)[nH]c1=O	.	-1	.	-24	-1	-1	.	.
N/C(=N\N=C/c1ccc(-c2ccc(O)c(C(=O)O)c2)o1)N[N+](=O)[O-]	8	58*	0	38	98	75	67*	28*
C=CCn1c(O)c(C(C)=NCC2CCCO2)c(=O)[nH]c1=O (stereo not drawn)	-1	2	0	-20	2	-1	.	.
O=C1NC(=O)N(Cc2ccco2)C(=O)/C1=C/c1cccn1CCOc1ccccc1Cl	6	49*	0	1	36	-4	11	5.7*
CN(C)C1CCc2[nH]c3c(F)cc(F)cc3c2C1 (stereo not drawn)	.	3	0	.	.	.	.	.
Cn1cccc1/C=C1\C(=O)NC(=O)N(Cc2ccccc2)C1=O	20	40*	0	1	2	-2	7	2
COc1ccc(/C=N/N=C(/N)N[N+](=O)[O-])c(OC)c1	-1	3	0	-5	-1	-3	.	.
O=C(/C=C/c1ccccc1)NC(=S)N1C[C@H]2C[C@H](C1)c1cccc(=O)n1C2	-12	1	0	5	-2	-2	.	.
NCCCC(=O)OC1N=C(c2ccccc2Cl)c2cc(Br)ccc2NC1=O (stereo not drawn)	32	5	0	-13	-4	-9	.	.
COc1ccc(CN2C(=O)NC(=O)/C(=C/c3ccc(OC)c(OC)c3OC)C2=O)cc1	33	19	0	22	3	5	.	.
CCc1ccc(N2C(=O)NC(=O)/C(=C\C=C\c3ccco3)C2=O)cc1	20	45*	0	98*	25	16	19	9.3*
Cn1cccc1/C=C1/C(=O)NC(=O)N(Cc2ccccc2)C1=O	5	49*	0	5	7	9	5	4
Cc1cc2c(C(C)C)c(O)c(O)c(C=O)c2c(O)c1-c1c(C)cc2c(C(C)C)c(O)c(O)c(C=O)c2c1O	4	97*	0	.	.	.	94*	81*
CC(C)(C)c1cc(O)ccc1O	.	0	.	.	.	.	.	.
Nc1ccc2ccc3cccc[n+]3c2c1	20	i	0	-19	4	5	.	.
Cc1ccc2c(c1)C1CN(C)CCC1N2C(=O)c1cccs1 (stereo not drawn)	-30	-5	0	0	-1	2	.	.
CC1=C(O)C(=O)C=C2C1=CC=C1C2(C)CCC2(C)C3CC(C)(C(=O)O)CCC3(C)CCC12C (stereo not drawn)	.	50*	0	.	.	.	41*	9.5*
SMILES	PHOSPHO1 block	rCAG binder-1	aDG glyco act	ALR H2O2 inh	APOBEC3A inh	APOBEC3G inh	rCAG bind conf	DNA CAG counter	others
C[n+]1c(-c2ccccc2)c2cc(N)ccc2c2ccc(N)cc21	25	41*	0	99*	35	52	49*	63*
COc1ccc(C(SCC(NC(=O)OCc2ccccc2)C(=O)O)c2ccc(OC)cc2)cc1 (stereo not drawn)	.	53*	0	.	.	.	53*	14*
CN1/C(=C\C=C2C(=O)NC(=S)NC2=O)C(C)(C)c2ccccc21	-20	-199	0	.	-43	-94	.	.
C=CCn1c(O)c(/C(C)=N/NC(=S)Nc2ccccc2)c(=O)[nH]c1=O	-15	37*	0	29	5	-1	44*	13*
CN1C(=O)NC(=O)/C(=C/c2ccc([N+](=O)[O-])o2)C1=O	17	21	.	-70	66	31	.	.
CCC1C(c2ccccc2)NC(c2ccccc2)CC1(O)c1ccc(F)cc1 (stereo not drawn)	24	-4	0	-22	0	-3	.	.
COc1cccc(-c2nc(CS(=O)CC(=O)N3CCC4(CC3)OCCO4)c(C)o2)c1 (stereo not drawn)	46	-3	0	.	-1	-2	.	.
COc1ccc(CN2C(=O)NC(=O)/C(=C/c3ccoc3)C2=O)cc1	36	53*	0	58	69	31	45*	17*
CC(=O)N1c2ccccc2C(c2ccccc2)=NCC1C(=O)NC1CCCCC1 (stereo not drawn)	.	-1	.	.	.	.	.	.
CCCCN1C(=O)/C(=C/C=C/c2ccco2)C(=O)NC1=S	-11	76*	0	.	.	.	66*	26*	DNA CAG DR=3.1*;dCAG TOPRO ctr=3.1*;rCAG binder-2=1.4*
Cn1cccc1/C=C1/C(=O)NC(=S)N(Cc2ccc(F)cc2)C1=O	-68	74*	0	.	10	3	51*	30*
C[N+]1(C)[C@@H]2CC[C@H]1CC(OC(=O)C(CO)c1ccccc1)C2 (stereo partly drawn)	6	1	0	4	0	-2	.	.
Cc1ccccc1C(=O)N1CC1C (stereo not drawn)	.	1	0	.	.	.	.	.
CC(C)n1c(=O)c(C=Nc2ccc(S(N)(=O)=O)cc2)c(O)n(Cc2ccco2)c1=O	9	35*	0	-3	7	12	20	9.8*
